Data published in the supplement of paper PMC10849652.
About 7,900 targets were measured; listed, in parts, are those with a hit and a random draw of the rest. About 0.6% of all pairs of compound and target were hits. Values without a mark were called inactive.

Tests used:
Experiment in all cases: log2 fold change, soluble protein after heating vs DMSO (PISA); higher = thermal stabilisation; K562 cells, 10 uM, 30 min; active = over 0.2 and 3.5 SD of the protein, either way, in both replicates (recomputed)
saracatinib = compound: CN1CCN(CCOc2cc(OC3CCOCC3)c3c(Nc4c(Cl)ccc5c4OCO5)ncnc3c2)CC1 [saracatinib]
Method in brief: (§1)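 For each measurement, 10 μM compound was applied for 30 min to K562 cells at 2×10^6 cells/mL. Aliquots were heated for 3 min across 48°C-58°C, pooled, and extracted in PBS with 0.5% NP-40 at 4°C; the supernatant after 21,000xg for 90 min was soluble protein. This was quantified by TMTpro 16plex LC-MS/MS with channel sums equalised, and thermal stability was reported relative to control samples from duplicates, on a log2 fold-change scale.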

sotrastaurin = compound: CN1CCN(c2nc(C3=C(c4c[nH]c5ccccc45)C(=O)NC3=O)c3ccccc3n2)CC1 [sotrastaurin]
Method in brief: as §1

alvocidib = compound: CN1CC[C@H](c2c(O)cc(O)c3c(=O)cc(-c4ccccc4Cl)oc23)[C@H](O)C1 [alvocidib]
Method in brief: as §1

Tubastatin A = compound: CN1CCc2c(c3ccccc3n2Cc2ccc(C(=O)NO)cc2)C1 [Tubastatin A]
Method in brief: as §1

[1] = compound: CNC(=O)C1=CC=CC=C1NC2=NC(=NC=C2Cl)NC3=C(C=C(C=C3)N4CCOCC4)OC
Method in brief: as §1

defactinib = compound: CNC(=O)c1ccc(Nc2ncc(C(F)(F)F)c(NCc3nccnc3N(C)S(C)(=O)=O)n2)cc1 [defactinib]
Method in brief: as §1

rucaparib = compound: CNCc1ccc(-c2[nH]c3cc(F)cc4c3c2CCNC4=O)cc1 [rucaparib]
Method in brief: as §1

[2] = compound: CNc1nc(-c2ccc3c(N)n[nH]c3c2)cc(N2C[C@@H](C(=O)NC3CCCCC3)CC[C@H]2C)n1
Method in brief: as §1

encorafenib = compound: COC(=O)N[C@@H](C)CNc1nccc(-c2cn(C(C)C)nc2-c2cc(Cl)cc(NS(C)(=O)=O)c2F)n1 [encorafenib]
Method in brief: as §1

[3] = compound: COC(=O)[C@H](CCSC)NC(=O)C1=C(C=C(C=C1)NC[C@H](CS)N)C2=CC=CC=C2
Method in brief: as §1

UniProt Q7L099, sequence (Q7L099 whole entry, looked up): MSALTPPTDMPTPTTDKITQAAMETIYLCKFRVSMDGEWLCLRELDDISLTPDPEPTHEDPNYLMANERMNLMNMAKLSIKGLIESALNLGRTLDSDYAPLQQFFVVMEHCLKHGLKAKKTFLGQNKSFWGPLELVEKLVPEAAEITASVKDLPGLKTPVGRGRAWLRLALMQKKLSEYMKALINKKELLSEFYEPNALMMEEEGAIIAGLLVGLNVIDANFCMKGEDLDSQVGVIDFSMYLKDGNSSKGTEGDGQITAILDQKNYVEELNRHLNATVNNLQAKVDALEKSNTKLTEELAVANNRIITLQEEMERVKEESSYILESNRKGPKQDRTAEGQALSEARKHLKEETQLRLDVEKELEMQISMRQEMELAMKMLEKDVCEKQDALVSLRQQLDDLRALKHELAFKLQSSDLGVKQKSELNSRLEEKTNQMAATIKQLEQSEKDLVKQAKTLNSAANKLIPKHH
UniProt Q9HB90, sequence (Q9HB90 whole entry, looked up): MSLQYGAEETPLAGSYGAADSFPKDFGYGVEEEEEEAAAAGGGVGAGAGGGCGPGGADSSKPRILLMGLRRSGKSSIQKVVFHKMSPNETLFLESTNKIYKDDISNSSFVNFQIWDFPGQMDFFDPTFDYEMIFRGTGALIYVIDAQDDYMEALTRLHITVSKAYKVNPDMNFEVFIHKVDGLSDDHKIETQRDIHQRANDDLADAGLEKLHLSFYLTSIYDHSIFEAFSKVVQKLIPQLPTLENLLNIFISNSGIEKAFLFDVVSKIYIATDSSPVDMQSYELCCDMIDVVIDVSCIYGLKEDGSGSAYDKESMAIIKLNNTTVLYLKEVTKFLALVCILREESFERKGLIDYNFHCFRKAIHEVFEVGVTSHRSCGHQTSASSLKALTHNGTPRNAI
UniProt Q5VTB9, sequence (Q5VTB9 whole entry, looked up): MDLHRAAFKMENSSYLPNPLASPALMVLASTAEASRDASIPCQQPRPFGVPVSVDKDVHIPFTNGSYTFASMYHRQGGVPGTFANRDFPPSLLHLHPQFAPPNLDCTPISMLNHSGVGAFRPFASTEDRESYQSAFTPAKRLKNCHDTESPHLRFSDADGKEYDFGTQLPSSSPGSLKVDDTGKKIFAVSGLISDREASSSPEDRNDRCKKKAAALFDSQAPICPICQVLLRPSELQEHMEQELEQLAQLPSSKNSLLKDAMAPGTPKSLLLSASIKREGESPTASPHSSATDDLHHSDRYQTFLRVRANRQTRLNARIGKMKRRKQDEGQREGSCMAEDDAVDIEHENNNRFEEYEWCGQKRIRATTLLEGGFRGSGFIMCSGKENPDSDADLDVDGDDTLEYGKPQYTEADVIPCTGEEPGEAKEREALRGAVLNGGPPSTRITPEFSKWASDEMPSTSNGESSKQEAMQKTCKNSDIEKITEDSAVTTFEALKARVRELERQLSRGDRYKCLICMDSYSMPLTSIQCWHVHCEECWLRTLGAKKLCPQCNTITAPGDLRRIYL
UniProt Q96ER3, sequence (Q96ER3 whole entry, looked up): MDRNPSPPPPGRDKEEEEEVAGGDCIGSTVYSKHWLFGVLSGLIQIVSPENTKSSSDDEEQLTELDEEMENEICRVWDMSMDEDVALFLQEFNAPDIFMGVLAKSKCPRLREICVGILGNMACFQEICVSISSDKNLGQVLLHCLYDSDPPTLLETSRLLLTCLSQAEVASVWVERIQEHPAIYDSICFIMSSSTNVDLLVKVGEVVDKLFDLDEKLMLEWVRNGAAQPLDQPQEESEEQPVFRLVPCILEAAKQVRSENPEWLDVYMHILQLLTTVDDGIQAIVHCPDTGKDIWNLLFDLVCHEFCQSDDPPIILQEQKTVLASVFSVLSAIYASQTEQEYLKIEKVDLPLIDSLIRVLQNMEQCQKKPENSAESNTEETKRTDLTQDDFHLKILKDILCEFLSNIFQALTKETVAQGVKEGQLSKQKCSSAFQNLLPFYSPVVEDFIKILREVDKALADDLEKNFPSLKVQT
UniProt Q15287, sequence (Q15287 whole entry, looked up): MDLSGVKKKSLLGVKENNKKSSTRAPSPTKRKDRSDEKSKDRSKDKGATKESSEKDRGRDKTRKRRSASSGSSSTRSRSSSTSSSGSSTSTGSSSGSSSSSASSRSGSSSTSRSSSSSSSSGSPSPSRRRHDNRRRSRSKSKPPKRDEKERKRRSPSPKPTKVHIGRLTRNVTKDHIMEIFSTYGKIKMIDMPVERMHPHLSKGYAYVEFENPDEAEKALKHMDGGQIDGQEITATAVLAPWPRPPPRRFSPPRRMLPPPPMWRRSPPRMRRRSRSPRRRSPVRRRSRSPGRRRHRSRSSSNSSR
UniProt P54136, sequence (P54136 whole entry, looked up): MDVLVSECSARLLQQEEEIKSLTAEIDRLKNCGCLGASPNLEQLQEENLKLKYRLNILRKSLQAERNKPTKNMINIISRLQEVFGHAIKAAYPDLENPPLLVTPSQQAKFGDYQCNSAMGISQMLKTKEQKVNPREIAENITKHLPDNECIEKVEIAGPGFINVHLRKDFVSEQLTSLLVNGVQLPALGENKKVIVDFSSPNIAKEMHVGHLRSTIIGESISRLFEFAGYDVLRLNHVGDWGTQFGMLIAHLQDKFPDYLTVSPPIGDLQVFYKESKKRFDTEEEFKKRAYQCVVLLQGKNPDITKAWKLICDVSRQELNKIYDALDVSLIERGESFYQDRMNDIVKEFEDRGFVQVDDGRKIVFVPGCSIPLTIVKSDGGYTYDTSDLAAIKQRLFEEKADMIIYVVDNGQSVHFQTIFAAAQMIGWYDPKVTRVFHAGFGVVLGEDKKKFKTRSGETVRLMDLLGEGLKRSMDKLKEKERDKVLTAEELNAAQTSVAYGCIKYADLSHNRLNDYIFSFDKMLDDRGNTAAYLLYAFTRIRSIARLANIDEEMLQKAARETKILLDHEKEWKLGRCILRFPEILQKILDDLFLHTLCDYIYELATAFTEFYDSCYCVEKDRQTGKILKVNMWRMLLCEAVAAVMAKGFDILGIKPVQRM
UniProt Q5T8P6, sequence (Q5T8P6 whole entry, looked up): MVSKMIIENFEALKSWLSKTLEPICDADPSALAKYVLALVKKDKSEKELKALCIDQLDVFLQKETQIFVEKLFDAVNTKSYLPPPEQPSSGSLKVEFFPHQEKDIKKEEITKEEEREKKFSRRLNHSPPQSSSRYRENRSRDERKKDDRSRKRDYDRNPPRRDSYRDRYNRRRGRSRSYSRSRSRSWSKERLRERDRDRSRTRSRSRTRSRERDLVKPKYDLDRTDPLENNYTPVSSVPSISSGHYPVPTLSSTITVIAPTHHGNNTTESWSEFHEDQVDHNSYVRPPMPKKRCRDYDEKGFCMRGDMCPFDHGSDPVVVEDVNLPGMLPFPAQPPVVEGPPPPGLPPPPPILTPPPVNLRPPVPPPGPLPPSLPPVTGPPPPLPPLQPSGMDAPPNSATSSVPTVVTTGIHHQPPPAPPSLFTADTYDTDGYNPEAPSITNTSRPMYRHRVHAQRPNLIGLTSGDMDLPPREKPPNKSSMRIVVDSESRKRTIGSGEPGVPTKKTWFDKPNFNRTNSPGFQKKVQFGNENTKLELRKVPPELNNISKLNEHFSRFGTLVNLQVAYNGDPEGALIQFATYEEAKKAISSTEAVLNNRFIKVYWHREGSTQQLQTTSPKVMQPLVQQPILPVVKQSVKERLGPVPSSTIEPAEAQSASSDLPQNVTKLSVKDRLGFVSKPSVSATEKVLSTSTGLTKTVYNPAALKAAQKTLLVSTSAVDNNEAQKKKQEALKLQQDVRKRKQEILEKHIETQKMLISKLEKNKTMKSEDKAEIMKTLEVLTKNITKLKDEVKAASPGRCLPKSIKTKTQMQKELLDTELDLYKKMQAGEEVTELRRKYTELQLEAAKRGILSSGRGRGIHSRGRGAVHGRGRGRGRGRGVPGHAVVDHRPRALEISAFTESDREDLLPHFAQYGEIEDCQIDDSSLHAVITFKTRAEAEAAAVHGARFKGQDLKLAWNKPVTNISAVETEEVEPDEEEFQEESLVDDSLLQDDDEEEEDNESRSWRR
UniProt Q9NQG5, sequence (Q9NQG5 whole entry, looked up): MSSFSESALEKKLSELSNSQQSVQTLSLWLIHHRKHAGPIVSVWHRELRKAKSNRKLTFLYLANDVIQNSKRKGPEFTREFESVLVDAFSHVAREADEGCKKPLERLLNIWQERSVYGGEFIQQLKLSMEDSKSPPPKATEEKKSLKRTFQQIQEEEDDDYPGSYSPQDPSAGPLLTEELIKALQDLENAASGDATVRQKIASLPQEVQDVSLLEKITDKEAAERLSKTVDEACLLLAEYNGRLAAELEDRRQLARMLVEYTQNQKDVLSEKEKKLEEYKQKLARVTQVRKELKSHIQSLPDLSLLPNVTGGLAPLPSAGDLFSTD
UniProt Q96D15, sequence (Q96D15 whole entry, looked up): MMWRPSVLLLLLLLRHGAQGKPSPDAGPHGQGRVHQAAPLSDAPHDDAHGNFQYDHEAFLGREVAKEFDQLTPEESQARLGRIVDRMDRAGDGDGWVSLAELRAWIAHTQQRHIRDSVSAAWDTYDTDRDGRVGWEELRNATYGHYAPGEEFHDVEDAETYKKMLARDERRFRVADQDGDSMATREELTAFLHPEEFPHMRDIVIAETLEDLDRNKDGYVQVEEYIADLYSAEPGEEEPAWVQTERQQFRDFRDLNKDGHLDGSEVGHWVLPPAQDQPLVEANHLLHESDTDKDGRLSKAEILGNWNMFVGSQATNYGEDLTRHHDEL
UniProt Q8NBX0, sequence (Q8NBX0 whole entry, looked up): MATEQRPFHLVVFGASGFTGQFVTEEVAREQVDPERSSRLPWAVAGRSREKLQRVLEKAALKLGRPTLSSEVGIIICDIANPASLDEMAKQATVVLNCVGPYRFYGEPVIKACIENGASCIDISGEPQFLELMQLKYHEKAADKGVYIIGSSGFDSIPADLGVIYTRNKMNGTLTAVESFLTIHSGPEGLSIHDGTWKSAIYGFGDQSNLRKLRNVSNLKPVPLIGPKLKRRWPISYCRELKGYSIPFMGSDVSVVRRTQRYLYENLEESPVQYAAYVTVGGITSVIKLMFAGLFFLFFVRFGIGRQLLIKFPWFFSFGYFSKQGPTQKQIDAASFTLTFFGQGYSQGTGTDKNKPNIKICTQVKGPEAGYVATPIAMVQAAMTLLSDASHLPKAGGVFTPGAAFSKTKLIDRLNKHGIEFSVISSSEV

Row | Target | log2 fold change (saracatinib) | log2 fold change (sotrastaurin) | log2 fold change (alvocidib) | log2 fold change (Tubastatin A) | log2 fold change [1] | log2 fold change (defactinib) | log2 fold change (rucaparib) | log2 fold change [2] | log2 fold change (encorafenib) | log2 fold change [3]
1 | RAP1GDS1 isoform 5 (UniProt P52306) | 0.004 | -0.077 | -0.069 | -0.01 | 0.006 | -0.017 | -0.006 | -0.024 | 0.176 | 0.139
2 | RPS4X (UniProt P62701) | -0.164 | -0.017 | 0.247 | 0.123 | 0.063 | 0.302 | 0.185 | 0.089 | 0.08 | 0.014
3 | SLC12A9 (UniProt Q9BXP2) | 0.102 | 0.016 | -0.094 | -0.09 | -0.016 | -0.043 | -0.073 | -0.068 | -0.017 | -0.01
4 | RNF220 (UniProt Q5VTB9) | 0.012 | 0.022 | -0.066 | 0.066 | -0.008 | -0.059 | -0.043 | -0.038 | 0.031 | 0.015
5 | RUFY3 isoform 3 (UniProt Q7L099) | -0.054 | -0.036 | -0.133 | 0 | -0.029 | -0.028 | 0.105 | -0.255 | -0.017 | -0.059
6 | RARS (UniProt P54136) | -0.103 | -0.192 | 0.151 | 0.008 | -0.073 | 0.187 | 0.367 | 0.138 | 0.217 | -0.024
7 | RBM33 (UniProt Q96EV2) | 0.071 | -0.017 | -0.177 | 0.007 | -0.021 | -0.273 (active) | -0.017 | -0.044 | 0.02 | 0.03
8 | RPRD1B (UniProt Q9NQG5) | -0.014 | -0.126 | -0.082 | -0.039 | 0.055 | -0.09 | -0.116 | -0.011 | 0.04 | -0.004
9 | RBM26 isoform 2 (UniProt Q5T8P6) | -0.01 | -0.193 | -0.226 | 0.094 | -0.074 | -0.489 (active) | -0.039 | 0.025 | 0.03 | -0.032
10 | RHOA (UniProt P61586) | 0.079 | -0.025 | 0.018 | -0.025 | -0.029 | 0 | 0.074 | 0.012 | -0.126 | 0.08
11 | SCCPDH (UniProt Q8NBX0) | -0.063 | 0.1 | -0.057 | -0.078 | 0.206 | 0.121 | -0.081 | 0.183 | -0.041 | 0.002
12 | SFXN5 (UniProt Q8TD22) | 0.106 | -0.014 | -0.098 | -0.053 | 0.019 | 0.017 | -0.043 | -0.038 | -0.053 | 0.045
13 | RPS13 (UniProt P62277) | -0.149 | 0 | 0.287 | 0.106 | 0.097 | 0.339 | 0.261 | 0.111 | 0.137 | 0.031
14 | SASH1 (UniProt O94885) | -0.081 | -0.043 | -0.035 | 0.04 | -0.019 | -0.064 | 0.03 | -0.015 | 0.013 | -0.022
15 | RCN3 (UniProt Q96D15) | 0.033 | 0.107 | -0.133 | 0.153 | -0.076 | 0.096 | 0.038 | -0.309 | 0.054 | 0.087
16 | RNPS1 (UniProt Q15287) | 0.036 | 0.013 | -0.016 | 0.107 | -0.243 | -0.067 | 0.023 | -0.026 | -0.033 | -0.019
17 | RBIS (UniProt Q8N0T1) | 0.054 | -0.002 | 0.059 | 0.037 | -0.026 | 0.058 | -0.048 | -0.037 | 0.022 | 0.03
18 | RABGGTA (UniProt Q92696) | 0.013 | 0.102 | -0.079 | -0.044 | -0.034 | -0.034 | -0.015 | 0.001 | 0.004 | -0.024
19 | RPP14 (UniProt O95059) | 0.064 | -0.01 | 0.007 | 0.059 | -0.039 | 0.012 | 0.004 | -0.029 | 0.046 | -0.034
20 | SELENOH (UniProt Q8IZQ5) | 0.124 | -0.171 | 0.066 | 0.032 | -0.063 | -0.026 | -0.011 | 0.022 | 0.011 | -0.038
21 | RPS2 (UniProt P15880) | -0.058 | 0 | 0.25 | 0.059 | 0.064 | 0.261 | 0.153 | 0.081 | 0.07 | 0.042
22 | RNF2 (UniProt Q99496) | 0.025 | -0.105 | -0.149 | 0.111 | 0.091 | -0.029 | -0.054 | -0.059 | 0.003 | 0.1
23 | RPL31 (UniProt P62899) | -0.068 | -0.003 | 0.294 | 0.147 | 0.096 | 0.282 | 0.238 | 0.121 | 0.088 | -0.052
24 | RRAGC (UniProt Q9HB90) | 0.023 | 0.006 | -0.013 | -0.025 | -0.014 | -0.005 | -0.058 | -0.063 | 0.036 | -0.005
25 | RPS20 isoform 2 (UniProt P60866) | -0.1 | 0.019 | 0.196 | 0.054 | 0.066 | 0.216 | 0.093 | -0.009 | 0.041 | 0.001
26 | RSL1D1 (UniProt O76021) | -0.086 | 0.05 | 0.481 | 0.06 | 0.004 | 0.83 (active) | 0.359 | 0.097 | 0.117 | 0.079
27 | RETSAT (UniProt Q6NUM9) | -0.088 | 0.054 | 0.03 | 0.185 | 0.02 | -0.05 | -0.001 | -0.014 | 0.012 | -0.075
28 | SAAL1 (UniProt Q96ER3) | 0.001 | -0.044 | 0.355 (active) | -0.089 | 0.042 | 0.203 | 0.031 | -0.069 | 0.017 | -0.031
29 | RAC3 (UniProt P60763) | 0.036 | 0.11 | -0.042 | -0.081 | -0.064 | 0.011 | -0.134 | 0.085 | -0.07 | 0.027
30 | RPS21 (UniProt P63220) | -0.017 | 0.005 | 0.104 | 0.246 | 0.039 | 0.052 | -0.039 | -0.001 | 0.021 | 0.027
